# Measured values: the supplement of paper PMC6555819
# System: VDR:RXRa (NR concentration 270 nM, RXRa partner concentration 90 nM)
# Test: PBM binding z-score (relative to random genomic background probes); higher = stronger binding; sequences stand for … in GC…GCGATTGACAGCGTAGAATGAAGG
# Procedure: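 Protein-binding microarray (Agilent 4x180K custom design, double-stranded 60-nt probes: 5' GC cap, 34-nt variable region, 24-nt constant primer region; full probe sequence given). Purified or IVT nuclear receptor:RXRα heterodimers (3:1 NR:RXRα, mostly 270:90 nM) or homodimers were incubated for 1 h in PBS with 2% milk and no ligand, then detected with Alexa488 antibodies. Fluorescence from o1-orientation probes (~5 replicates averaged) was converted to z-scores against 500 random hg19 background probes. Variable regions are seed direct-repeat (DR0–DR5) sites, all their single-nucleotide variants and half-site ablations.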
row,Sequence,PBM binding z-score
1,TCTAGCAGCCCAGAGGGTCACTCAAGAGGTACGG,1.1
2,ATCTGTAGGTTAAGGGTCATTCAGGTTGGTTCGC,5.77
3,GATACAGGGTCAAGGCCGGAGTACGCGTATTGAT,4.38
4,ATTGAAAGGTCGTGAGGTGAGTATACAGAAAGGC,3.71
5,ATCTCTAGGAAAAGATAGTTCAGTGAATGCAAAT,0.581
6,AGAATGAGGTTAAGACCAGGGAAACAGAATACAT,1.03
7,CCTAGTTGGTCACGGTCACACACGCTATAGGTAC,1.12
8,CGTCCAAGGTCAAGGTCAGTGAAAGAGACTCGAA,4.7
9,CATACAGGGTCAGCTAGGCCAGTGTAGGGACGGC,3.86
10,GCTAGTTGGTCAGTAAGAGGTCACACACCGGTCG,4.12
11,CGTCAAATTTCAAGGTAACGTAACAGAAAGCAGC,0.0191
12,CGAACTAGGTCATCCAGGACAGTGAATACATTGA,4.73
13,CCAAGTTGGTCAAGGTCACACACGCTATAGGTAC,4.79
14,TCTGCTAGGTCAACGGTGGTCAGCTAATCTGCTA,1.95
15,TGTCAAAGTTCAACGGTAACGTAAGTATCCACAC,4.79
16,CAAACTAGGTAAAGAGGTCAAAGTCCGCTTCCCG,4.92
17,ATCTCTATGTAACCAAGTTCAGTGAATGCCGAAC,2.22
18,CGAACTAGGTCATCCAGGGCAGTGAATACATTGA,5.26
19,CCTAGCAGGCCAGGGTCACTCTAGCATTTCGCTT,2.45
20,CCAGCTAGGTCATGGTCAGCTAATCTACAGTATG,1.6

row,Sequence,PBM binding z-score
1,CCTGGTAGGTCAATGGTCAGCTAAAGCAGCTCGC,1.33
2,TTACCAAGGTGGAGGTCGTTGATCCCTCTGTAGA,1.65
3,CAAACTAGGGCACCGGAAGGTCAAAGTCCGCATG,3.69
4,ATACCAAGGTGATCGTGAGGTCGTTTATACTAAC,3.6
5,TCTCGTTGGTCAAAGGTCACACACTCGAAATGCG,5.25
6,ACTAGCATGCCAAGGGTCACTCAAGATTAGTCCG,2.93
7,CCGACTGGGGCATAATGTTACCATAAGCCAGCCC,-0.48
8,CAGCCCAGGTCAGGGCCAGTATAGGAGGAACGTT,0.803
9,AATAGCAGGCCAAGTTTGGGTCACTCAAACAAAG,0.703
10,CGTCCCAGGTCAATGCTAGGTCAGTGAAAGCATT,3.68
11,TAGCCTAGGTCAGATCGGGCCCGTATACGCTATA,0.22
12,GCTCGGAGGACAAGGTCTGAGCTTTGTCCGTAGA,-0.681
13,CCTTACGGGTCACTGCCAGGTTATAGCATTTGGA,3.73
14,TAGCCTAGGTCATGCGCCAGTATACCACGCGAAC,2.01
15,TTACCAAGGTGAGCTGAGGTTGTTGATCCAACTC,0.678
16,CAAACTAGGTCATGGTCAAAGTCGGTTTGTGCCA,2.18
17,CCTTACGGGTCACTGACAGGTTAGAGCATTTGGA,3.33
18,AATACAGGGTCATCGTAGGCCAGAGTCCGCACAG,5.19
19,CCTAGCAAGCCAATCTGGGTCACTCAAGGCTTGA,0.396
20,TCATATAGGTGAAGGTGAAAGTCGAACGATATGA,0.278
